Screening results: PubChem, National Center for Advancing Translational Sciences (NCATS)
Apoferritin bind – binds horse apoferritin like a general anesthetic | P02791 | 350,000 tested, 0.074% active | Potency, µM (highest dose often 77.5 µM), without a hit: top-dose activity change, negative = displacement, actives largely listed as inhibitors | apoferritin/1-aminoanthracene competitive binding, fluorescence; note: potency is the fitted concentration of half-maximal effect; % is set by controls: 0 for no effect and ±100 for the full control effect; nearly all actives have a fitted effect of over 20% in size
Target sequence (P02791 2-175 limits assumed): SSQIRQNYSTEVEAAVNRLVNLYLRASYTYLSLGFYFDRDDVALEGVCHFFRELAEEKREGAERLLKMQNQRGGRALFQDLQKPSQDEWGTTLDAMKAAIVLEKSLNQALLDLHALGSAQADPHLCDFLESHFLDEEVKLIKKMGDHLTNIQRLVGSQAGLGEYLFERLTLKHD
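Horse-spleen apoferritin (10 uM) was mixed with 50% saturated 1-aminoanthracene in PBS, exposed to compounds for 10 min at room temperature, and read for fluorescence (ex 380 nm, em 535 nm). Competitive displacement was fitted with a four-parameter Hill equation.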
Mito fusion act – mitochondrial division inhibition or fusion activation. 320,000 tested, 0.23% active. S. cerevisiae fusion-defective mutant growth rescue, CellTiterGlo 48 h. Potency, µM (series often up to 46.1 µM), for inactives: at the top dose growth rescue (activation), actives largely listed as activators; note: potency is the fitted concentration of half-maximal effect; % of control where 0% means no effect; nearly all actives have a fitted effect of over 45% in size
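Luminescent cell viability in 1536-well qHTS format served as the measure of rescued growth in ts fusion-mutant S. cerevisiae cultured on non-fermentable YPEG for 48 hours at 37C.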
aSyn yeast inh – inhibitors of alpha-synuclein toxicity in yeast | Yeast expressing alpha-synuclein, growth rescue, BacTiter-Glo, 24 h | Potency, µM (highest dose often 46.1 µM), for the others: top-dose growth rescue (activation), hits mostly activators | 370,000 tested, 0.14% active | AID 652106; note: potency is the fitted concentration of half-maximal effect; % of control where 0% means no effect; nearly all actives have a fitted effect of over 65% in size
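Rescue of yeast growth: cells expressing toxic alpha-synuclein, induced in galactose at OD600 0.02, incubated with compound 24 h at 30 C. ATP luminescence quantified growth; inhibitors of toxicity appear as activators.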
pAkt inh – Akt phosphorylation inhibition. Neuro2A IGF-stimulated pAkt S473 HTRF, 20 min; hits give low values. activity change, % for hits at 50 µM. 360,000 tested, 0.32% active; in the data active = activity change below about -80%; inconclusive = mostly about -51% to -80%; note: % is set by controls: 0 for no effect and ±100 for the full control effect
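Neuro2A cells (4,500/well, DMEM with 0.5% FBS) were treated with compound at a single 50 µM final concentration, stimulated with 6 nM IGF for 20 min at 37 °C, and lysed. Phospho-Akt Ser473 was read by HTRF as 665/615 ratio ×10^4.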
CCT modulator – changes cytosolic chaperonin activity | purified chaperonin ATPase assay, HTRF ADP detection, 30 min | activity change, % (test concentration not listed), hits read low | 360,000 tested, 0.3% active | AID 651819; in the data active = activity change below about -30%; note: % is set by controls: 0 for no effect and ±100 for the full control effect
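TRiC (40 or 20 nM final, by batch activity) in 30 mM Tris pH 7.4, 100 mM KCl, 5 mM MgCl2, 1 mM DTT was treated with compound at 76 uM single dose, then 10 uM ATP, 30 min at 37 °C. ADP was read by HTRF Transcreener.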
TDP-43 yeast inh – TDP-43 toxicity inhibition in yeast | 410,000 tested, 1.8% active | TDP-43 expressing yeast growth rescue, BacTiter-Glo, 24 h | Potency, µM (highest dose often 46.1 µM), inactives show at the highest dose growth rescue (activation), usual class: activators; note: potency is the fitted concentration of half-maximal effect; % of control where 0% means no effect; nearly all actives have a fitted effect of over 50% in size
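Growth rescue of TDP-43-toxic yeast measured as ATP luminescence (BacTiter-Glo). Cells grown to mid-log in raffinose, induced in galactose at OD600=0.02, exposed to compound 24 hr at 30 deg C.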
The depositor's hits bear a star; i = inactive; u = inconclusive; x = no result shown; ! = not active in a repeat; [ ] = dose if it differs, or a comment. An excerpt weighted towards active compounds, which were near 2.5% of everything screened. Unless noted, calls come from the whole dose curve; as a rule, active = well fitted curve in the direction sought with a large enough effect; inconclusive = small, poorly fitted or top-dose-only effect, or another doubt; inactive = no such curve, though single readings can be large; an effect the other way counts as inactive or inconclusive.

SMILES	Apoferritin bind	Mito fusion act	aSyn yeast inh	pAkt inh	CCT modulator	TDP-43 yeast inh
CN1Cc2ccccc2-n2nncc2C1	x	x	-2.2%	i	1.3	5.4%
O=C1C(Cl)=C(N2CCCCCC2)C(=O)N1c1ccccc1	u	29.6%	1.8%	i	1.1	11.2µM*
COc1ccc2c(c[n+](C)c3c4cc5c(cc4ccc23)OCO5)c1OC	x	5.8µM*	-9.5%	x	x	x
CC(=NCCN1CCCCC1)c1c(O)n(Cc2ccccc2)c(=O)[nH]c1=O	-16.7%	1.1%	8.4%	i	-0.5	-13.4%
COC(=O)C1C2c3ccccc3OC1(C)N=c1s/c(=C/c3cnn(C)c3)c(=O)n12 (configuration not stated)	-8.3%	12.6µM*	2.5%	i	-1.6	-7.9%
COC(=O)C1(C(=O)OC)C[C@H](c2ccc(OC)cc2)N(Cc2ccccc2OC)[C@@H]1c1ccccc1	x	x	u	i	x	4.6%
CC(=O)C1C2c3ccccc3OC1(C)N=c1s/c(=C/c3cn(C)nc3C)c(=O)n12 (configuration not stated)	u	12.5%	-1.3%	i	3.4	2.8%
O=C1CC(=O)N(c2ccccc2)C(=O)N1c1ccccc1	-17.5%	-2.3%	-1.4%	i	-6.7	-22.5%
Cc1c(C(c2ccccc2Cl)c2c(O)c3ccccc3oc2=O)c(=O)n(-c2ccccc2)n1C (configuration not stated)	2.2%	-26.7%	10.6%	i	-2.2	7.94µM*
COc1cc2c(ccc3c4cc(OC)c(OC)cc4c[n+](C)c23)cc1O	x	x	6.8%	i	-0.6	11.2µM*
S=c1[nH]nc(-c2ccccc2)n1CC1CCCO1 (configuration not stated)	-7.8%	-4.8%	-2.4%	-99.4%*	0.3	-39.5%
COc1ccc2c(c1OC)CN1CCc3cc4c(cc3[C@H]1C2)OCO4	0.3%[29.3 µM]	11.0%	-1.2%	i	-0.7	22.3%
O=C1C=CC2C3C(=O)N(c4ccccc4)C(=O)C3C1N2Cc1ccccc1 (configuration not stated)	x	x	7.5%	i	-3.0	12.6µM*
CC(=NCCCN1CCCCC1)c1c(O)n(Cc2ccccc2)c(=O)[nH]c1=O	-14.4%	0.3%	1.1%	-115.9%*	-2.5	-16.6%
S=c1[nH]nc(-c2ccccc2)n1C1C=CCCC1 (configuration not stated)	-3.7%	3.6%	1.2%	i	-1.9	u
CC(=O)C(O)C(c1ccccc1)c1c(O)c2ccccc2oc1=O (configuration not stated)	-12.6%	x	x	x	x	x
Cc1ccc2n1Cc1cnnn1-c1ccccc1-2	x	x	1.2%	i	1.2	10µM*
C=C1CC[C@H](O)C/C1=C/C=C1\CCC[C@]2(C)[C@H]1CC[C@H]2[C@@H](C)CCCC(C)C	-1.6%[29.3 µM]	x	x	x	x	x
CC(=O)C1CCC2C3CCC4=CC(=O)CC[C@@]4(C)C3CC[C@]12C (some centres not stated)	-18.1%	x	x	x	x	x
CCCCC/C=C\C/C=C\C/C=C\C/C=C\CCCC(=O)N(Cc1ccc(O)c(Cl)c1)Cc1ccc(O)c(Cl)c1	-18.5%	x	x	x	x	x
COc1ccc(C(c2c(O)c3ccccc3oc2=O)c2c(C)n(C)n(-c3ccccc3)c2=O)cc1 (configuration not stated)	-5.2%	-8.1%	-0.6%	i	0.4	22.4µM*!
O=C(Cn1c(=O)oc2ccccc21)N1CCCC1	1.2%	u	0.5%	i	1.5	-6.0%
COc1ccc(/C(=N/OC(C)=O)c2nccc3cc(OC)c(OC)cc23)cc1OC	6.3%	-3.2%	-2.3%	i	-4.1	-9.3%
Cc1cc(C(=O)OCC(=O)Nc2ccc(F)cc2)c(C)n1C1CC1	x	9.8%	28.7%	i	-3.5	35.5µM*
CN(C)CCCN=Cc1c(O)n(CCc2ccc(F)cc2)c(=O)[nH]c1=O	-10.6%	1.2%	-3.4%	-119.9%*	-1.6	-7.8%
